The nature of test [1]: qHTS assay to identify small molecule agonists of the RXR signaling pathway - cell viability counter screen (AID 1159529). Further: nearly all actives have a fitted effect of over 50% in size. Further: potency means the concentration at half of the fitted maximal effect. Put shortly:
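RXR-alpha-UAS-bla HEK 293T cells in medium with 2% charcoal-stripped FBS were preincubated 5 hr, then exposed to compounds for 16 hr at 37 C. Viability was read as CellTiter-Glo luminescence after 30 min at room temperature.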

The nature of test [2]: qHTS assay to identify small molecule antagonists of the retinoic acid receptor (RAR) signaling pathway (AID 1159552; further: nearly all actives have a fitted effect of over 50% in size; further: potency means the concentration at half of the fitted maximal effect). Put shortly:
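RARE-luc C3RL4 cells; cpds + 1 uM (final) retinol, 6 hr, 37 C/5% CO2; luciferase reagent, 30 min RT, luminescence readout. Inhibitors of retinol-driven signal scored.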

Test [3] is described as follows: qHTS assay to identify small molecule agonists of the retinoic acid receptor (RAR) signaling pathway (AID 1159553). Put shortly:
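Agonist activity was scored in C3RL4 cells bearing a retinoic acid response element luciferase construct. Cells were treated with compounds for 6 hr at 37 C, and luciferase signal was measured as luminescence.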

The nature of test [4]: qHTS assay to identify small molecule antagonists of the estrogen related receptor (ERR) signaling pathway from Tox21 library - cell viability counter screen (AID 1224834). Further: nearly all actives have a fitted effect of over 30% in size. Further: potency means the concentration at half of the fitted maximal effect. Put shortly: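 Cytotoxicity of test substances is gauged in the same ERR cells used for the antagonist screen, after 17.5 h of compound treatment at 37 C, by CellTiter-Fluor fluorescence measured after 30 min.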

The target in test [5] is Luciferin 4-monooxygenase (Photinus pyralis) (UniProt P08659). As to the kind of experiment: qHTS assay to identify small molecule inhibitors of firefly luciferase (AID 1224835). Further: nearly all actives have a fitted effect of over 25% in size. Further: potency means the concentration at half of the fitted maximal effect. The gist of the method:
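Quantitative HTS format; KM concentrations of both substrates. Purified P. pyralis FLuc activity quantified from luminescence images.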

A short description of test [6]: qHTS assay to identify small molecule agonists of the constitutive androstane receptor (CAR) signaling pathway - cell viability counter screen (AID 1224836). Further: nearly all actives have a fitted effect of over 45% in size. Further: potency means the concentration at half of the fitted maximal effect. Put shortly:
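HepG2 cells stably carrying hCAR and a CYP2B6-2.2kb reporter were plated 4 h, then given compounds at 15 concentrations plus PK11195 (final 0.75 uM). After 23 h at 37 C, viability was read by CellTiter-Fluor fluorescence.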

Test [7] in a line: qHTS assay to identify small molecule antagonists of the constitutive androstane receptor (CAR) signaling pathway - cell viability counter screen (AID 1224837). Further: nearly all actives have a fitted effect of over 45% in size. Further: potency means the concentration at half of the fitted maximal effect. Put shortly: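 Multiplexed cytotoxicity read-out for the CAR antagonist screen: double-stable HepG2-CYP2B6-hCAR cells co-treated with 50 nM CITCO (final) and compound over 15 concentrations, incubated 23 hr, then assessed by CellTiter-Fluor fluorescence.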

The nature of test [8]: qHTS assay to identify small molecule antagonists of the estrogen related receptor signaling pathway with the pleiotropic PPARgamma coactivator (PGC) from Tox21 10K library - cell viability counter screen (AID 1224840; active means well fitted cell-killing curve with a large enough effect in the repeat runs, not every such curve was filed as active; further: nearly all actives have a fitted effect of over 40% in size; further: potency means the concentration at half of the fitted maximal effect). The gist of the method:
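Step one, plate 2,000 PGC/ERR cells per well; step two, incubate 6 h at 37 C/5% CO2; step three, pin-transfer compounds; step four, incubate 17.5 h; step five, add CellTiter-Fluor and read fluorescence after 30 min.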

For test [9], the target named is Thyrotropin receptor (Homo sapiens) (UniProt P16473). As to the kind of experiment: qHTS assay to identify small molecule agonists of the thyroid stimulating hormone receptor (TSHR) signaling pathway (AID 1224843; calls by dose curve; further: nearly all actives have a fitted effect of over 45% in size). The gist of the method: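 Cell line HEK293 with TSHR; density 800/well. Exposure 30 min RT. Readout HTRF cAMP (cAMP-d2/anti-cAMP-cryptate), 1 h RT before reading.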

Test [10] has as its target Nuclear receptor subfamily 1 group I member 3 (Homo sapiens) (UniProt Q14994). As to the kind of experiment: qHTS assay to identify small molecule antagonists of the constitutive androstane receptor (CAR) signaling pathway (AID 1224838). Further: nearly all actives have a fitted effect of over 40% in size. Further: potency means the concentration at half of the fitted maximal effect. Put shortly:
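Compounds were titrated across 15 concentrations onto HepG2 cells double-stably expressing hCAR and a CYP2B6-2.2kb reporter, together with 50 nM CITCO (final). After 24 h at 37 C, luciferase activity was measured by luminescence.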

Test [11] shares this target. As to the kind of experiment: qHTS assay to identify small molecule agonists of the constitutive androstane receptor (CAR) signaling pathway (AID 1224839).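 Further: HepG2 cells stably carrying human CAR and a CYP2B6 luciferase reporter; series mostly up to about 92 µM; nearly all actives have a fitted effect of over 15% in size.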 The gist of the method:
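HepG2 cells stably expressing hCAR and a CYP2B6-2.2kb luciferase reporter were treated with compounds at 15 concentrations plus 0.75 uM PK11195 (final) for 24 h at 37 C; luminescence was read after ONE-Glo addition.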

Test [12] is described as follows: qHTS assay to identify small molecule antagonists of the retinoid acid receptor (RAR) signaling pathway - cell viability counter screen (AID 1159551). Further: nearly all actives have a fitted effect of over 35% in size. Further: potency means the concentration at half of the fitted maximal effect. The gist of the method:
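Cytotoxicity counter screen in C3RL4 cells: 6 h compound exposure with 1 uM retinol (final), viability from cellular ATP by luminescence.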

Test [13] is described as follows: qHTS assay to identify small molecule antagonists of the estrogen related receptor signaling pathway with the pleiotropic PPARgamma coactivator (PGC) from Tox21 10K library (AID 1224841; call rule not given here; further: actives are mostly falling curves and most rising ones were filed inactive; nearly all actives have a fitted effect of over 50% in size; further: potency means the concentration at half of the fitted maximal effect). The gist of the method: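 Antagonism in this quantitative HTS is taken from loss of luciferase signal in PGC/ERR cells. Cells (2,000/well) are treated with compounds in DMSO after a 6 h settling period and read by One-Glo luminescence after 18 h.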

The nature of test [14]: qHTS assay to identify small molecule agonists of the estrogen related receptor signaling pathway with the pleiotropic PPARgamma coactivator (PGC) from Tox21 10K library (AID 1224842). Further: nearly all actives have a fitted effect of over 15% in size. Further: potency means the concentration at half of the fitted maximal effect. The gist of the method: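 PGC/ERR reporter cells (NTP line) were seeded 2,000 per well, rested 6 h at 37 C/5% CO2, then pin-dosed with compounds in DMSO for 18 h at 37 C; luciferase read by One-Glo luminescence after 30 min at room temperature.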

SMILES strings stand for the structures. Several values for one entry are separate records, joined by “and”; a condition that tells them apart may be missing. Identical values can stand only once. Results filed as inconclusive are left out. Activity calls are given as the source filed them. Unless noted, the call rests on the fitted dose curve; in most records, active means well fitted curve in the direction sought with a large enough effect in the repeat runs; inconclusive means weak or mixed curves; inactive means no such curve, though single readings can be large; an effect the other way counts as inactive or inconclusive.

Chain of Nuclear receptor subfamily 1 group I member 3 (Homo sapiens) (Q14994 whole entry, looked up): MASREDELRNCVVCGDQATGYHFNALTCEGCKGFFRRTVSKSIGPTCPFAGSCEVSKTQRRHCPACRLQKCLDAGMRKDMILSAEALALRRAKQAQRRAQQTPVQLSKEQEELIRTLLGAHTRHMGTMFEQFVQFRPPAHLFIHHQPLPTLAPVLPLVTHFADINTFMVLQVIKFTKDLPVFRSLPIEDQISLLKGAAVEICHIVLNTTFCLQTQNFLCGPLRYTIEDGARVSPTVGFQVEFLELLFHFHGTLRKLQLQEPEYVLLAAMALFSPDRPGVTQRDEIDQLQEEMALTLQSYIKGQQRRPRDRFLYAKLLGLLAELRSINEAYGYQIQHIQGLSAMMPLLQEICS
Chain of Thyrotropin receptor (Homo sapiens) (P16473 whole entry, looked up): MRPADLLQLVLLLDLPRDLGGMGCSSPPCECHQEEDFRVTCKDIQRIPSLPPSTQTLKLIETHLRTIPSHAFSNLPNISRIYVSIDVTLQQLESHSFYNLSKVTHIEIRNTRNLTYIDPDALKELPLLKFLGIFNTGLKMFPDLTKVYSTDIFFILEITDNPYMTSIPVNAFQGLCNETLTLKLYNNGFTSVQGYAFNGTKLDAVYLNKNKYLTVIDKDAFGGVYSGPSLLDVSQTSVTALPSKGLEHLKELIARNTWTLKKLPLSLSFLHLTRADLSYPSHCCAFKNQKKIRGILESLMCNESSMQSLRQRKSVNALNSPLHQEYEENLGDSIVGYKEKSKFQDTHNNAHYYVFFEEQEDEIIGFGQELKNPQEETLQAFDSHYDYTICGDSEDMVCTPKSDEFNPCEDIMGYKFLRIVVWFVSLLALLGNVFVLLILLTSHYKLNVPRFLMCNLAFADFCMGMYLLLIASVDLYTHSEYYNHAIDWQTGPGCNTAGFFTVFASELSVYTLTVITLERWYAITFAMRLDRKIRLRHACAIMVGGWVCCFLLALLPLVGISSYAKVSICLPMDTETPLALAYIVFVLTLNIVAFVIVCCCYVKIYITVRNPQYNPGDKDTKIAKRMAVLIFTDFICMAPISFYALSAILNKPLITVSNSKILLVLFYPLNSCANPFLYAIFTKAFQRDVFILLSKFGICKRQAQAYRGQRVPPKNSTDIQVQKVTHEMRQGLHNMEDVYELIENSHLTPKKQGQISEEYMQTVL
Chain of Luciferin 4-monooxygenase (Photinus pyralis) (P08659 whole entry, looked up): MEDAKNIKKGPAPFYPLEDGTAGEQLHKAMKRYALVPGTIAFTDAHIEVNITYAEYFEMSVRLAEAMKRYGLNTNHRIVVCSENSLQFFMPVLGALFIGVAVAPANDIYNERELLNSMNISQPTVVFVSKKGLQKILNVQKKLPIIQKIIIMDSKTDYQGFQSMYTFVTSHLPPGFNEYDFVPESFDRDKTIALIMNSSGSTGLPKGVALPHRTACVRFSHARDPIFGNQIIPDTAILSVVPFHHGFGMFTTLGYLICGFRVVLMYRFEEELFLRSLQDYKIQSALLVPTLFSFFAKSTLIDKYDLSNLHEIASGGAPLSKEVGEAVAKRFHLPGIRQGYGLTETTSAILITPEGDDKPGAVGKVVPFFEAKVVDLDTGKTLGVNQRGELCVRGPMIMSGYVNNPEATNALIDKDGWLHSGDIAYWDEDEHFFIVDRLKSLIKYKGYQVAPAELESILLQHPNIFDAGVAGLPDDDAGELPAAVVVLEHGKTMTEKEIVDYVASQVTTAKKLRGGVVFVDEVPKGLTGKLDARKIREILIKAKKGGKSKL

Take `CCCCC(CC)CO[N+](=O)[O-]` (configuration not stated): the Potency entry in test [1], in test [2], in test [3], in [4], in [5] and in test [6] was “inactive” throughout. For the same molecule, the Potency result in test [7], in test [8] and in test [9] was “inactive” throughout.

For the molecule `FC(F)OC(F)(F)C(F)Cl` (configuration not stated), the Potency result in [1], in test [2], in test [3], in test [4], in test [5] and in test [6] was “inactive” each time. The Potency result in test [7], in [10], in [11] and in [8] was “inactive” throughout.

Take `O=C(O)c1cc(I)cc(I)c1I`: the Potency result in test [1], in test [2], in test [3], in test [4], in test [5] and in test [6] was “inactive” each time. For the same molecule, the Potency entry in [10], in [11], in test [8] and in test [9] was “inactive” throughout.

For `CC(C)OC(=O)Cc1ccccc1`, the Potency entry in [1], in [12], in test [4], in test [5], in test [6] and in [8] was “inactive” in each case. The Potency entry in test [9] is “inactive”.

In the case of `NC(=O)CF`, the Potency entry in test [1], in test [12], in [4], in test [5], in [10] and in [11] was “inactive” each time. In test [8], the Potency entry was “inactive”.

In the case of `Oc1cccc(Cl)c1`, the Potency result in [1], in [12], in [4], in [5], in test [7] and in test [8] was “inactive” in each case. The Potency entry in [13], in test [14] and in test [9] was “inactive” each time.

Regarding `O=[N+]([O-])c1cc(Cl)c(Cl)cc1Cl`, the Potency result in [1], in test [12], in test [4], in test [5], in [6] and in test [10] was “inactive” throughout. Also, the Potency result in test [11], in test [8], in test [13] and in test [14] was “inactive” in each case.

For `CCCCCCCCn1sccc1=O`, the Potency in [1] was 1.95 µM (active) and 2.04 µM (active); in [12], 68.7 µM (active) and 64.1 µM (active); in test [4] it was 27.4 µM (active) and 16.1 µM (active); in test [5] it was 35.7 µM (active) and 41.8 µM (active); in test [6], 61.3 µM (active) and 25.5 µM (active); in test [8] it was 30.7 µM (active) and 11.4 µM (active). Also, the Potency in test [13] was 30.7 µM (active). In addition, the Potency entry in test [14] was “inactive”.

Consider `COC(=O)C1(O)c2ccccc2-c2ccccc21`, for which the Potency result in [1], in test [2], in test [3], in [4], in test [5] and in [6] was “inactive” throughout. Further, the Potency result in test [8] and in [9] was “inactive” in each case.

`OCC1CO1` (configuration not stated): the Potency result in test [1], in test [12], in [4], in test [5], in test [6] and in test [8] was “inactive” each time.

As for `O=C(O)C(O)C(O)C(=O)O` (configuration not stated), the Potency result in test [1], in test [12], in test [4], in [5] and in [8] was “inactive” each time.

As for `O=[N+]([O-])O[C@H]1CO[C@H]2[C@@H]1OC[C@H]2O[N+](=O)[O-]`, the Potency result in [1], in test [12], in [4], in test [5], in test [6] and in [7] was “inactive” each time. In addition, the Potency entry in test [8], in test [13] and in [14] was “inactive” in each case.

Consider `C[Si](Cn1cncn1)(c1ccc(F)cc1)c1ccc(F)cc1`, for which the Potency result in [1], in test [12], in test [5], in test [14] and in test [9] was “inactive” each time. Also, the Potency in [4] is 63.1 µM (active) and 48.6 µM (active); in test [13] it was 39.8 µM (active) and 48.6 µM (active).

Regarding `Nc1cc(Cl)cc(C(=O)O)c1Cl`, the Potency entry in [1], in test [2], in [3], in test [4], in [5] and in test [7] was “inactive” in each case. The Potency result in test [10], in test [8], in test [13] and in test [14] was “inactive” each time.

Turning to `CCCCOC(=O)CCC(=O)OCCCC`, the Potency result in test [1], in test [2], in test [3], in test [4], in test [5] and in [6] was “inactive” in each case. Also, the Potency result in test [10], in [11], in test [8], in test [13] and in [14] was “inactive” each time.

As for `CC(C)CCCCCCCOC(=O)c1ccccc1C(=O)OCCCCCCCC(C)C`, the Potency entry in test [1], in [12], in test [4], in test [5], in test [6] and in test [10] was “inactive” throughout. In addition, the Potency entry in test [11], in [8], in [13], in test [14] and in [9] was “inactive” throughout.

As for `OC[P+](CO)(CO)CO`, the Potency entry in test [1], in [2], in test [3], in test [4], in [5] and in test [7] was “inactive” throughout. The Potency result in [10], in test [8] and in [9] was “inactive” each time.

In the case of `CN(C)c1ccc(N=O)cc1`, the Potency in test [1] was 34.8 µM (active); in [2] it was 24.4 µM (active); in [4], 27.4 µM (active) and 48.6 µM (active); in test [6] it was 27.4 µM (active) and 43.3 µM (active); in [7] it was 30.7 µM (active) and 27.3 µM (active); in test [10], 43.4 µM (active) and 43.3 µM (active). The Potency in test [8] is 19.4 µM (active) and 30.6 µM (active); in [14] it was 9.72 µM (active) and 8.63 µM (active). The Potency result in test [13] was “inactive”.

As to `CCCCC1C(=O)NC(=O)N(C2CCCCC2)C1=O` (configuration not stated), the Potency entry in [1], in [2], in [4], in test [5], in [10] and in [11] was “inactive” in each case. In addition, the Potency result in test [8] was “inactive”.

The values above are taken from PubChem BioAssay (Tox21).
